The source of these data is PubChem BioAssay AID1053125 (Broad Institute, 2014).

Measured potencies and affinities stand elsewhere. Active and inactive are the calls of the source.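 How the source made its calls: active means viability loss whose fitted half-maximal concentration is at most twice the top valid tested dose; inconclusive means flat curve with 30 to 70% loss, or poor fit; inactive means the rest.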

This assay is described as follows: HepG2 cell cytotoxicity, dose response, cytotoxicity control, ATP luminescence, cherry-pick, set 6 (AID 1053125).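 Further: negative values mean loss of viability signal.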 As to conditions: HepG2 viability, ATP luminescence (CellTiter-Glo), 72 h; series mostly up to 26 µM. On the technique in general: ATP-based viability assays read luminescence as a measure of living cells.
For the compound `O=[N+]([O-])c1cccc(Nc2c3ccccc3nc3ccccc23)c1`, the call was inactive.
Consider `CCN1C(=O)c2cccc3c(S(=O)(=O)N(C)C)ccc1c23`, for which the compound was classed as inactive.
Take `COCCN1C=C(C(=O)OC)C(c2ccc(Cl)cc2)C(C(=O)OC)=C1`: the compound was classed as inactive.
With `C=Cc1ccc(Cn2c(C)c(C(=O)NCc3cccc(C)c3)sc2=O)cc1`, the compound was called inactive.
As for `CCOCCCNc1c(CC)c(C)c(C#N)c2nc3ccccc3n12`, the entry is “inactive”; as for `Cc1c(Nc2c3ccccc3nc3ccccc23)c(=O)n(-c2ccccc2)n1C`, “inactive”; as for `CCOc1ccc(S(=O)(=O)Nc2ccc(C(=O)N(CC)CC(=O)NCc3cccs3)cc2)cc1`, “inactive”.
For `COCCNC(=O)c1cc2c(=O)n3cccc(C)c3nc2n(Cc2ccncc2)c1=N`, the compound was classed as inactive.
For the compound `CC(C)OCCCn1c(=N)c(C(N)=S)cc2c(=O)n3ccccc3nc21`, the compound was classed as inactive.
As for `COc1cc(C(=O)OCC(C)=O)cc(NC(=O)c2ccco2)c1OC`, the entry is “inactive”; as for `Cc1ccc(S(=O)(=O)CCC(=O)OCC(=O)Nc2cccc(S(=O)(=O)N3CCCCC3)c2)cc1`, “inactive”; as for `CNNC(=S)NC1CC2CC1C1C=CCC21` (configuration not stated), “inactive”.
For `CCOC(=O)C1=CN(CC2CCCO2)C=C(C(=O)OCC)C1c1ccccc1C(F)(F)F` (configuration not stated), the call was inactive.
As for `COc1ccc(C2CC(c3ccccc3)=NN2c2ccc(C(N)=O)cc2)cc1` (configuration not stated), the entry is “inactive”; as for `Cn1cccc1/C=N/NC(=O)c1sc2cc(Cl)ccc2c1Cl`, “inactive”.
Then `O=C(NS(=O)(=O)c1ccc(Cl)s1)c1ccccc1`, with “inactive”; and `O=C(CCc1c[nH]c2ccccc12)OCC(=O)c1ccccc1`, with “inactive”.
